# Key:
# Assay in all cases: DAPPL (digital affinity profiling via proximity ligation, sequencing); 10 mM Tris-HCl pH 7.5, 50 mM NaCl, 1 mM DTT, 4% glycerol, room temperature, 30 min; GST-TFs on glutathione beads, 16-mer random dsDNA library, 0.1% formaldehyde crosslink after washing; high values mean tight binding
# FLI1 = biological target: T1, FLI1 (Homo sapiens, UniProt Q01543 1-452); conditions: protein: recombinant; tags: N-terminal GST; dsDNA, one strand shown
# T1 sequence: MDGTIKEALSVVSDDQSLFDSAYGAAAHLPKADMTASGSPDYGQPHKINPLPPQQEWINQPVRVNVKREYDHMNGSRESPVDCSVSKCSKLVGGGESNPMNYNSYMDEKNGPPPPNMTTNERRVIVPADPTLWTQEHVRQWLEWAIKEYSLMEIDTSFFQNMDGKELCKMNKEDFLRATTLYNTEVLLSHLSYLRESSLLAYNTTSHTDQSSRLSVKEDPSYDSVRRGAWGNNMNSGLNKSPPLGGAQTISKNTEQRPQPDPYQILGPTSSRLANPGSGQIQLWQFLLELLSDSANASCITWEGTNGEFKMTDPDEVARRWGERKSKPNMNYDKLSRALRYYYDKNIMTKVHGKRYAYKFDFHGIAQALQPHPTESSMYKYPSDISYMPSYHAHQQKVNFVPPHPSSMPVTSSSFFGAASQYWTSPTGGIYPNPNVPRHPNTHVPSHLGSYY
# In short: (§1)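 Beads coated with glutathione captured GST-fused human transcription factors that had been expressed in yeast, and the factors were then given DNA barcodes and pooled with a tag-only sample. The pools were incubated with 200 nmole of a random double-stranded 16-mer DNA library in Tris/NaCl/DTT/glycerol buffer for 30 min at room temperature, washed, crosslinked with 0.1% formaldehyde and proximity-ligated with BsaI/T4 ligase at 37 °C for 1 h. PCR amplification and Illumina NextSeq500 sequencing came last. Binding signal is each hexamer's read frequency for a factor divided by its frequency for the tag-only sample.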
# ELK1 = biological target: T2, ELK1 (Homo sapiens, UniProt P19419 1-428); conditions: protein: recombinant; tags: N-terminal GST; dsDNA, one strand shown
# T2 sequence: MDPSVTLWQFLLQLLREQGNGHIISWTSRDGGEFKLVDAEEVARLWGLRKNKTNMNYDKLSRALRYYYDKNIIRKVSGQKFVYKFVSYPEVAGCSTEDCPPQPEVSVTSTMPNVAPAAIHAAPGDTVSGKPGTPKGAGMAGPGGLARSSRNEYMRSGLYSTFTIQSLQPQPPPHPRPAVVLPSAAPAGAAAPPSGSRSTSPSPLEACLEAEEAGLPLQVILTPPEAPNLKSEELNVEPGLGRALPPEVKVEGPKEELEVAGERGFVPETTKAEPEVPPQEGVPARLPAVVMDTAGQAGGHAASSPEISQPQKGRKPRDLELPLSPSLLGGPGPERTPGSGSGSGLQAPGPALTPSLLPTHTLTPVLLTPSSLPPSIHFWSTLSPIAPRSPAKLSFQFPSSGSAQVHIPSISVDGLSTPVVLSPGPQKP
# In short: as §1
# GABPA = biological target: T3, GABPA (Homo sapiens, UniProt Q06546 1-454); conditions: protein: recombinant; tags: N-terminal GST; dsDNA, one strand shown
# T3 sequence: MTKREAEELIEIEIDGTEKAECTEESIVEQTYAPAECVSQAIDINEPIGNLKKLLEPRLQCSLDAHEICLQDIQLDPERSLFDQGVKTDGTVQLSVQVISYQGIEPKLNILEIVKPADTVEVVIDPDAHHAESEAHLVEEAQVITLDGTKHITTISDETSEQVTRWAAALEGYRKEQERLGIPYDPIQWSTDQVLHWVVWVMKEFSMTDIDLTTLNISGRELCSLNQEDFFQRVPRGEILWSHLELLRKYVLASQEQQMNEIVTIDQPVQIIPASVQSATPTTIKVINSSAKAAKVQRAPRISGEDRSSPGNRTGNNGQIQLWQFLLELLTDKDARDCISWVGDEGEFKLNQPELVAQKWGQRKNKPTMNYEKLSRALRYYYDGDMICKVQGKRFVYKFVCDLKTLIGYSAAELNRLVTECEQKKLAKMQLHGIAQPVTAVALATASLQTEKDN
# In short: as §1
# ERG = biological target: T4, ERG (Homo sapiens, UniProt P11308 1-479); conditions: protein: recombinant; tags: N-terminal GST; dsDNA, one strand shown
# T4 sequence: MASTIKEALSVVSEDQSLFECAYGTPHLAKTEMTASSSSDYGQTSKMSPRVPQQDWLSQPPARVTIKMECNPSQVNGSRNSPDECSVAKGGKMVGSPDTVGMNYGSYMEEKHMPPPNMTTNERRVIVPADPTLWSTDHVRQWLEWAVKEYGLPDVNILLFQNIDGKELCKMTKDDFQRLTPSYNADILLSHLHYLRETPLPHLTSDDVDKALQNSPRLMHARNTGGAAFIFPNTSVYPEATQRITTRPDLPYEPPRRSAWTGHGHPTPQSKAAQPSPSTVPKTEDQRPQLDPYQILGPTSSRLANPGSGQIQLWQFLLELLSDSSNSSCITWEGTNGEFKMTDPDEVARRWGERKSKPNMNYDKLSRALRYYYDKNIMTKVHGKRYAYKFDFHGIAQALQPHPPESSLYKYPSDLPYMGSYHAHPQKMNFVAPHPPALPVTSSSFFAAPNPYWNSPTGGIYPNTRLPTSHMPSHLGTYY
# In short: as §1
# ELF1 = ELF1 (Homo sapiens, UniProt P32519 1-619); conditions: protein: recombinant; tags: N-terminal GST; dsDNA, one strand shown
# In short: as §1
# EHF = biological target: T5, EHF (Homo sapiens, UniProt Q9NZC4 1-300); conditions: protein: recombinant; tags: N-terminal GST; dsDNA, one strand shown
# T5 sequence: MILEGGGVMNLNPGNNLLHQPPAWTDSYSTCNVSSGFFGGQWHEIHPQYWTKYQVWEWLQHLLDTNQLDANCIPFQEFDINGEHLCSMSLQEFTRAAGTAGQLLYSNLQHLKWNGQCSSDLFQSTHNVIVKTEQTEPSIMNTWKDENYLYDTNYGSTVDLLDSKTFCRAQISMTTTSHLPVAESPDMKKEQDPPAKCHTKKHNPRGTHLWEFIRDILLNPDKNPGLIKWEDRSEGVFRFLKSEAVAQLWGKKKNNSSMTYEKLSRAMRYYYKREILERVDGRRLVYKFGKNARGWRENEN
# In short: as §1
# SPI1 = SPI1 (Homo sapiens, UniProt P17947 1-270); conditions: protein: recombinant; tags: N-terminal GST; dsDNA, one strand shown
# In short: as §1
# SPIB = SPIB (Homo sapiens, UniProt Q01892 1-262); conditions: protein: recombinant; tags: N-terminal GST; dsDNA, one strand shown
# In short: as §1
# ELK3 = biological target: T6, ELK3 (Homo sapiens, UniProt P41970 1-407); conditions: protein: recombinant; tags: N-terminal GST; dsDNA, one strand shown
# T6 sequence: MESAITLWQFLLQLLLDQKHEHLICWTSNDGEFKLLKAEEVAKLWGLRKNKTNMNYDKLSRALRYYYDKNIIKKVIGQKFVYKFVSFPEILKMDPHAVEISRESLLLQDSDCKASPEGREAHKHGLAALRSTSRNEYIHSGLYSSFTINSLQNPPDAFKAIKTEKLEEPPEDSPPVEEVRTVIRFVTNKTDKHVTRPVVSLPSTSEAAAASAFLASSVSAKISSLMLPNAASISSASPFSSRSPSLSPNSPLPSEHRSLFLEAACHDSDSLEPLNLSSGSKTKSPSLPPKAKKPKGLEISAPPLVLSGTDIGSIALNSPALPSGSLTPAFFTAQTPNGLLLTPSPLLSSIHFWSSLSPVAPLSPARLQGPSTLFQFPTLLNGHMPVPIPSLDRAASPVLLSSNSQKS
# In short: as §1
# FEV = biological target: T7, FEV (Homo sapiens, UniProt Q99581 1-238); conditions: protein: recombinant; tags: N-terminal GST; dsDNA, one strand shown
# T7 sequence: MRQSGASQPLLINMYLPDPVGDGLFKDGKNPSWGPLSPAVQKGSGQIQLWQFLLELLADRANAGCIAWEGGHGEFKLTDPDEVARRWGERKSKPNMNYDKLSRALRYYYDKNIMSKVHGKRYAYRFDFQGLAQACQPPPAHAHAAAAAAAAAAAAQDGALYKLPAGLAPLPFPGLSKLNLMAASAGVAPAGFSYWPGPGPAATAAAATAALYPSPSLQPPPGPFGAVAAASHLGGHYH
# In short: as §1
# ETV5 = ETV5 (Homo sapiens, UniProt P41161 1-510); conditions: protein: recombinant; tags: N-terminal GST; dsDNA, one strand shown
# In short: as §1
# HSF1 = HSF1 (Homo sapiens, UniProt Q00613 1-529); conditions: protein: recombinant; tags: N-terminal GST; chain copies: 3; dsDNA, one strand shown
# In short: as §1
# SPIC = biological target: T8, SPIC (Homo sapiens, UniProt Q8N5J4 1-248); conditions: protein: recombinant; tags: N-terminal GST; dsDNA, one strand shown
# T8 sequence: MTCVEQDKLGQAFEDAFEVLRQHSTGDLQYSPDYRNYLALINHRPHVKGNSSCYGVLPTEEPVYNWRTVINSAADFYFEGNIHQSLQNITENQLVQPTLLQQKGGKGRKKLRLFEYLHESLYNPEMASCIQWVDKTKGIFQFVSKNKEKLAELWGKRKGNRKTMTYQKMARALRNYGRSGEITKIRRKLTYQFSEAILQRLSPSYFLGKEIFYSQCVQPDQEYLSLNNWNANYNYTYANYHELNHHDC
# In short: as §1
# ELF4 = ELF4 (Homo sapiens, UniProt Q99607 1-663); conditions: protein: recombinant; tags: N-terminal GST; dsDNA, one strand shown
# In short: as §1
# ELK4 = biological target: T9, ELK4 (Homo sapiens, UniProt P28324-2 1-405); conditions: protein: recombinant; tags: N-terminal GST; dsDNA, one strand shown
# T9 sequence: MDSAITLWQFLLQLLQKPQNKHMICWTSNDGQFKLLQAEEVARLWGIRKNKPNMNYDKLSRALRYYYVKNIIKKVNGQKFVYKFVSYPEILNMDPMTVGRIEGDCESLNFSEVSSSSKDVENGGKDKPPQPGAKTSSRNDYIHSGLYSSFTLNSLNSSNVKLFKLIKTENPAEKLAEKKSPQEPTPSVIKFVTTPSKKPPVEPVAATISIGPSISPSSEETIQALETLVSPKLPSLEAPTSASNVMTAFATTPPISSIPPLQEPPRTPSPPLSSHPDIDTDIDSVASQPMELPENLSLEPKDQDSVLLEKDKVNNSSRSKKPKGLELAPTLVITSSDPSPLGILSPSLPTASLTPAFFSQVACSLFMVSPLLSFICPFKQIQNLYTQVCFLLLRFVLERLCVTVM
# In short: as §1
# ETV2 = biological target: T10, ETV2 (Homo sapiens, UniProt O00321 1-342); conditions: protein: recombinant; tags: N-terminal GST; dsDNA, one strand shown
# T10 sequence: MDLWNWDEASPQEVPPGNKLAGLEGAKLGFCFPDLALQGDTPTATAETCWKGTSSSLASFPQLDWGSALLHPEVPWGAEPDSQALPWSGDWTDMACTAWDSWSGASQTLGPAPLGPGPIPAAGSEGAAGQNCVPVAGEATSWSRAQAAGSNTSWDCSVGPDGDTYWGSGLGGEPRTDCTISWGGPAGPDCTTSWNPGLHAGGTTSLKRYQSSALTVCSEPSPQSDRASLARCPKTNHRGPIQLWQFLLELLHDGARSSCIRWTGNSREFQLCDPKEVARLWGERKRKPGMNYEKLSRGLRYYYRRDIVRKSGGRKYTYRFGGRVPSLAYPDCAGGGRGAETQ
# In short: as §1
# ELF3 = biological target: T11, ELF3 (Homo sapiens, UniProt P78545 1-371); conditions: protein: recombinant; tags: N-terminal GST; dsDNA, one strand shown
# T11 sequence: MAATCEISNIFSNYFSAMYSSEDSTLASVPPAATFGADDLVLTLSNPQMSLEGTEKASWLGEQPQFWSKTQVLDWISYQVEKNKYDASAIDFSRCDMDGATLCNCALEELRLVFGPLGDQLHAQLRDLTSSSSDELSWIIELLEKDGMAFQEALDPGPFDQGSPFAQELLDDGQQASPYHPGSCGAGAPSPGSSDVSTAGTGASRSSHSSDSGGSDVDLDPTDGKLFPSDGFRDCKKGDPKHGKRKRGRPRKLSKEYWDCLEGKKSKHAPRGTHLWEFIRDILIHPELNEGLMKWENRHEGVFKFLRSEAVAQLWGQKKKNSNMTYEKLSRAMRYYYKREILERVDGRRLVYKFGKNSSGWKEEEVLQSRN
# In short: as §1
# CRX = CRX (Homo sapiens, UniProt O43186 1-299); conditions: protein: recombinant; tags: N-terminal GST; dsDNA, one strand shown
# In short: as §1
# ETV1 = ETV1 (Homo sapiens, UniProt P50549 1-477); conditions: protein: recombinant; tags: N-terminal GST; dsDNA, one strand shown
# In short: as §1
# Chain of ELF4 (Q99607 whole entry): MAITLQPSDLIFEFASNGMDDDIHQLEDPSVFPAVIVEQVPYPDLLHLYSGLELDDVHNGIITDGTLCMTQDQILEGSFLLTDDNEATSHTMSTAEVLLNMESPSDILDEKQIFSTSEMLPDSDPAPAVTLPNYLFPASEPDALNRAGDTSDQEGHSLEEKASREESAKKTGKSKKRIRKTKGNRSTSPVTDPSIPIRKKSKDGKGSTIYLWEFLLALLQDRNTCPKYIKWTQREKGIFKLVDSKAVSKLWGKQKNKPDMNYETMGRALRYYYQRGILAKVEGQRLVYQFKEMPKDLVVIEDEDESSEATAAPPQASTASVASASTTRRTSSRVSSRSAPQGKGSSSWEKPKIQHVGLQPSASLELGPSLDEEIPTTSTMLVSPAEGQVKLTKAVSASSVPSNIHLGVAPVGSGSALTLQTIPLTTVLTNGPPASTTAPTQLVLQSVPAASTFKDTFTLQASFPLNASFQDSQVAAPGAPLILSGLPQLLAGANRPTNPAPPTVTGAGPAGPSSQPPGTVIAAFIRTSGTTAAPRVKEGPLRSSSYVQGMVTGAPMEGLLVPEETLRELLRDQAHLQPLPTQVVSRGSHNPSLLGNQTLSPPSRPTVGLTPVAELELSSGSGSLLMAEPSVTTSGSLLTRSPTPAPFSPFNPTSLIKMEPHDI
# Chain of ETV1 (P50549 whole entry): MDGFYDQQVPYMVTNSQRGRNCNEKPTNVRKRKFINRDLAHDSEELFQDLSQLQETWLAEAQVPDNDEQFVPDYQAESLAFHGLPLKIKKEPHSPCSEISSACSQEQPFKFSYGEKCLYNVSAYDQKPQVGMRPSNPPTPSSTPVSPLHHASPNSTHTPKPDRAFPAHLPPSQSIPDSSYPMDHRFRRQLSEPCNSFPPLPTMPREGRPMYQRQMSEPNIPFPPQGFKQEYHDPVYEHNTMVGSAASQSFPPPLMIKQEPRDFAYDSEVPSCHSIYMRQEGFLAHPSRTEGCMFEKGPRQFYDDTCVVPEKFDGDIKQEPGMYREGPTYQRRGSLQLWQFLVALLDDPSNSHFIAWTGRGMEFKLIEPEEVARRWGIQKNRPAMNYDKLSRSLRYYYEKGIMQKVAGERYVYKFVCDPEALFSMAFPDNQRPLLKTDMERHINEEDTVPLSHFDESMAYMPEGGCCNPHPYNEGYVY
# Chain of CRX (O43186 whole entry): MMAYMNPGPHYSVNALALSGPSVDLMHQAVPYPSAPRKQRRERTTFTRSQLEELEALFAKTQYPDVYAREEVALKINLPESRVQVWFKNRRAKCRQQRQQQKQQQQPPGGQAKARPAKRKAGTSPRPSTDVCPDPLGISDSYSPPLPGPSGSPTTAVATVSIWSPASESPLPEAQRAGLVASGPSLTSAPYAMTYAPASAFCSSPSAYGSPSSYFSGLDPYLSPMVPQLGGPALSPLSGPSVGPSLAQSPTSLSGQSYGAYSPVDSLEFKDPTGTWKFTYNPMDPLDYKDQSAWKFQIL
# Chain of HSF1 (Q00613 whole entry): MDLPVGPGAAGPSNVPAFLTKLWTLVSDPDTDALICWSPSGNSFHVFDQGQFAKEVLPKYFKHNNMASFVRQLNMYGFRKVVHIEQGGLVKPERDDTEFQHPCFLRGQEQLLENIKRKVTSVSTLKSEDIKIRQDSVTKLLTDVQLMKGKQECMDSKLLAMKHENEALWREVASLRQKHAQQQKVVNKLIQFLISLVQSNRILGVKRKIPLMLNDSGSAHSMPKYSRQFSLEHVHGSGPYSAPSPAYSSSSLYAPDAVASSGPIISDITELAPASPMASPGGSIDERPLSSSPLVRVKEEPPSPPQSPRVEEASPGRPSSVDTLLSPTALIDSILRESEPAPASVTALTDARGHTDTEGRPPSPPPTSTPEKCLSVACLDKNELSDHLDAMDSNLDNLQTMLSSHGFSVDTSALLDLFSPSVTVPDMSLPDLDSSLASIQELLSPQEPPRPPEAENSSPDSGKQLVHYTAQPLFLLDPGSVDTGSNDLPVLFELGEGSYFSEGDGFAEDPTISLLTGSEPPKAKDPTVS
# Chain of ETV5 (P41161 whole entry): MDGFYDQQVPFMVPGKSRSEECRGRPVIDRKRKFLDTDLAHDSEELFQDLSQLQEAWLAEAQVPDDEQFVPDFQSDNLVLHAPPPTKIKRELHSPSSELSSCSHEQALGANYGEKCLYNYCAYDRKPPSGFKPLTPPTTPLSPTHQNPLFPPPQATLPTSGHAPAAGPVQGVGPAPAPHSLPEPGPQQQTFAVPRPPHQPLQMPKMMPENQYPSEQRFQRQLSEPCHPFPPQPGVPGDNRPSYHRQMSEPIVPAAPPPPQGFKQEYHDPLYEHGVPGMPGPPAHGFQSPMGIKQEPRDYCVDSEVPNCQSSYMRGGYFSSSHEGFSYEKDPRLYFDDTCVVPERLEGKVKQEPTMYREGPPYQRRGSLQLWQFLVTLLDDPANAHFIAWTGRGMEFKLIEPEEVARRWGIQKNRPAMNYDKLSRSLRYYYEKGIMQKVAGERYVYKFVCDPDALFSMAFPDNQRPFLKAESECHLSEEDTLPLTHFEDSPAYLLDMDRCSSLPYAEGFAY
# Chain of ELF1 (P32519 whole entry): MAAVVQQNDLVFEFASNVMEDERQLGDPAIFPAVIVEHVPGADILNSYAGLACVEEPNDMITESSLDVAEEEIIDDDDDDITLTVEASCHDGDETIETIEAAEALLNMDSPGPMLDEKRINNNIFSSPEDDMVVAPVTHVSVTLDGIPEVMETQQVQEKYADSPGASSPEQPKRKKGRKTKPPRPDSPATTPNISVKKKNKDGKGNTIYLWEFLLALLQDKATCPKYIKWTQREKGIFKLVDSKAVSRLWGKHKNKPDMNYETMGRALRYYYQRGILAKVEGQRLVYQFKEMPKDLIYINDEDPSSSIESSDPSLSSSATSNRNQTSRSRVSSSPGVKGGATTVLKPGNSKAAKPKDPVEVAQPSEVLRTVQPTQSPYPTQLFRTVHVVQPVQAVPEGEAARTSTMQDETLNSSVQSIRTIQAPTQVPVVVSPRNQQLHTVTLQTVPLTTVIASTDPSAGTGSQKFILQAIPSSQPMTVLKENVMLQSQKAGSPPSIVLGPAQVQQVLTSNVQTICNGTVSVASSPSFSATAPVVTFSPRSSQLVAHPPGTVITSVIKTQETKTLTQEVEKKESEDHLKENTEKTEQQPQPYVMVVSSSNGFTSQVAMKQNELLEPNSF
# Chain of SPIB (Q01892 whole entry): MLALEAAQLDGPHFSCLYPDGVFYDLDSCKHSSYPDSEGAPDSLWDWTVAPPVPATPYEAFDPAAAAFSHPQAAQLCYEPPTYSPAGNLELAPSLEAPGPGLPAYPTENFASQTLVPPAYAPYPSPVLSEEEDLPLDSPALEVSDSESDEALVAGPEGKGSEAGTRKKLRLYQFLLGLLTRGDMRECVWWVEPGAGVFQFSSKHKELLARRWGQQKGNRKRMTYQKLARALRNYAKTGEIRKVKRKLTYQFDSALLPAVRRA
sequence,measurement,setting,value
TATGGA,binding signal,FLI1,"1.07 fold enrichment (6-mer frequency, TF over GST control)"
same,binding signal,ELK1,"1.13 fold enrichment (6-mer frequency, TF over GST control)"
same,binding signal,GABPA,"1.09 fold enrichment (6-mer frequency, TF over GST control)"
same,binding signal,ERG,"1.15 fold enrichment (6-mer frequency, TF over GST control)"
same,binding signal,ELF1,"1.06 fold enrichment (6-mer frequency, TF over GST control)"
same,binding signal,EHF,"1.26 fold enrichment (6-mer frequency, TF over GST control)"
same,binding signal,SPI1,"1.07 fold enrichment (6-mer frequency, TF over GST control)"
same,binding signal,SPIB,"1.17 fold enrichment (6-mer frequency, TF over GST control)"
same,binding signal,ELK3,"1.12 fold enrichment (6-mer frequency, TF over GST control)"
same,binding signal,FEV,"1.05 fold enrichment (6-mer frequency, TF over GST control)"
same,binding signal,ETV5,"1.12 fold enrichment (6-mer frequency, TF over GST control)"
same,binding signal,HSF1,"1.33 fold enrichment (6-mer frequency, TF over GST control)"
same,binding signal,SPIC,"1.14 fold enrichment (6-mer frequency, TF over GST control)"
same,binding signal,ELF4,"1.07 fold enrichment (6-mer frequency, TF over GST control)"
same,binding signal,ELK4,"1 fold enrichment (6-mer frequency, TF over GST control)"
same,binding signal,ETV2,"1.25 fold enrichment (6-mer frequency, TF over GST control)"
same,binding signal,ELF3,"1.15 fold enrichment (6-mer frequency, TF over GST control)"
same,binding signal,CRX,"1.4 fold enrichment (6-mer frequency, TF over GST control)"
same,binding signal,ETV1,"1.12 fold enrichment (6-mer frequency, TF over GST control)"

# — PMC7862700, “An all-to-all approach to the identification of sequence-specific readers for epigenetic DNA modifications on cytosine”
